# Laboratory results reported in PubChem BioAssay.
# For part of these data: Results with a measured potency or affinity are listed apart. Activity calls are given as the source filed them. Unless noted, the limit is not given here; nearly all actives have IC50 up to about 0.91 µM.
# Legend:
# [1] = antimalarial activity against Dd2 strain (AID 2302;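 active = growth inhibition above 50% at the single 2 µM test dose, taken to imply half-maximal potency below 2 µM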;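 also: 0% = DMSO untreated growth and 100% = chloroquine plus artemisinin killed control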); conditions: P. falciparum Dd2 in RBCs, LDH growth readout, 72 h; at 2 µM; active compounds read high
# [2] = molecular target: Calcium-dependent protein kinase 4 (Plasmodium falciparum (isolate 3D7)) (UniProt Q8IBS5); assay: PfCDPK4 kinase inhibitors, biochemical, TCAMS library (AID 1159588); conditions: recombinant PfCDPK4, Kinase-Glo ATP depletion luminescence
# Calcium-dependent protein kinase 4 (Plasmodium falciparum (isolate 3D7)), sequence (Q8IBS5 whole entry, looked up): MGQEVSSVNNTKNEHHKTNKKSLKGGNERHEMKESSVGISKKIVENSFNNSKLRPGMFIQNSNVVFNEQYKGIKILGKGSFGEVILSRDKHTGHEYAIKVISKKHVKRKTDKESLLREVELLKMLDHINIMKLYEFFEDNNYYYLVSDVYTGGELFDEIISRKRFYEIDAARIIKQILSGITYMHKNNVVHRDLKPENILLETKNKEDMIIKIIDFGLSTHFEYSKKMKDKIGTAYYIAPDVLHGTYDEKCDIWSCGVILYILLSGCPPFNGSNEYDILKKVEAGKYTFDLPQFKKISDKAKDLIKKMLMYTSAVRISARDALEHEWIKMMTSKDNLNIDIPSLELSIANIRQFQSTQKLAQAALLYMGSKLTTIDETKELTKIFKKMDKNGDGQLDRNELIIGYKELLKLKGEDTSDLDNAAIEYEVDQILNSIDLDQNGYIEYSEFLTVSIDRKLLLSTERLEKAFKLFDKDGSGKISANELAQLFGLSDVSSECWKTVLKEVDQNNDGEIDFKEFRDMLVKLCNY
Compound,growth inhibition [1],outcome [2]
COc1ccc(C[C@H](N)C(=O)N[C@H]2[C@@H](O)[C@H](n3cnc4c(N(C)C)ncnc43)O[C@@H]2CO)cc1,91% (active),inactive
O=c1ccc2ccc(O)c(O)c2o1,,inactive
